FMDV inh: High Throughput Screening for Foot and Mouth Disease Virus Antivirals | Potency, µM (highest dose often 57.9 µM), usual class: inhibitors | 410,000 tested, 1.2% active | FMDV antiviral cell-based qHTS; calls by dose curve; tested in HEK293T cells; note: read-out not given here; nearly all actives have a fitted effect of over 45% in size
RE007 growth inh: qHTS Assay for Inhibitors of the HIV-1 protein Vpr | S. pombe RE007 Vpr strain, BacTiter-Glo ATP luminescence, 24 h | Potency, µM (top dose mostly 92.2 µM), most hits filed as inhibitors | 360,000 tested, 0.21% active | AID 651644, 2012; active = well fitted falling curve with a large enough effect; inconclusive = small, poorly fitted or top-dose-only effect; inactive = no such curve, though single readings can be large or run the other way; note: nearly all actives have a fitted effect of over 50% in size
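Fission yeast RE007 carrying one integrated HIV-1 vpr copy, seeded at OD 0.01 in PMG+AL medium with 23 nL pinned compound. Grown 24 h at 30 degrees; viability read by BacTiter-Glo luminescence after 5 min.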
Tb PYK inh: qHTS of Trypanosoma Brucei Inhibitors | pyruvate kinase (Trypanosoma brucei), Q57TT1 | TbPYK enzyme, Kinase-Glo Plus ATP luminescence, 45 min | Potency, µM (titrated, usually from 76.8 µM), usual class: inhibitors | 410,000 tested, 0.12% active | AID 624173, 2012; note: nearly all actives have a fitted effect of over 50% in size
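Quantitative HTS: titrated library compounds versus trypanosomal pyruvate kinase in TEA buffer (pH 7.2) containing KCl, MgCl2, BSA and Tween-20. Reactions were initiated with ADP, 130 uM final. Kinase-Glo Plus luminescence was read after 45 min at RT.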
Sm TGR inh: qHTS Assay for the Inhibitors of Schistosoma Mansoni Peroxiredoxins | Schistosoma mansoni thioredoxin glutathione reductase (TGR), Q962Y6 | 360,000 tested, 3% active | Potency, µM (doses to about 114 µM), most hits filed as inhibitors | purified TGR, DTNB reduction, TNB absorbance 405 nm; note: nearly all actives have a fitted effect of over 60% in size
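TGR 20 nM + NADPH 100 uM (dispensed conc.), cpd preinc 15 min RT; start with NADPH (500 uM addition) then DTNB (15 mM addition). Kinetic TNB absorbance, 405 nm filter. Four-parameter Hill fit across titration.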
Giardia FBPA inh: qHTS Assay for Inhibitors of Fructose-1,6-bisphosphate Aldolase from Giardia Lamblia; 290,000 tested, 0.71% active; AID 2451, 2010; purified Giardia FBPA; Potency, µM (doses to about 59.6 µM), actives largely listed as inhibitors; note: nearly all actives have a fitted effect of over 55% in size
Target sequence (A8B2U2 whole entry, looked up): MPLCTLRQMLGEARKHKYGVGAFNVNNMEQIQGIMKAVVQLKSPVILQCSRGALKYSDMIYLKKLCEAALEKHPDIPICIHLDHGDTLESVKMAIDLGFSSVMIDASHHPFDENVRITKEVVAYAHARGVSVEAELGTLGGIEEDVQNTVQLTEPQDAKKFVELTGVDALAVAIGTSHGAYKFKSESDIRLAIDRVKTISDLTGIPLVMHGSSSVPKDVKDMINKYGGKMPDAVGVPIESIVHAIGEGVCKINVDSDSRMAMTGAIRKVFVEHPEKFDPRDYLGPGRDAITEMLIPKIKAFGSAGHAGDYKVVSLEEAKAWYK
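Giardia FBPA (40 nM reagent) was preincubated 10 min at RT with compound (up to 57.5 uM final), then substrate plus GAPDH/TPI/NAD/arsenate coupling system with diaphorase/resazurin was added; resorufin fluorescence (525/598 nm) was read after 20 min.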
HCMV antiviral: qHTS Assay for inhibitors of the human cytomegalovirus (HCMV); HFF cells, HCMV-luciferase reporter, 72 h; active compounds read low; activity change, negative = inhibition, % at 57.5 µM; 410,000 tested, 4.5% active; AID 1259415, 2018; in the data active = activity change below about -60%; inconclusive = no clear call, values can overlap the other calls; inactive = above about -39%
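Luciferase read-out from HCMV-luciferase-infected HFFs (MOI 1 PFU/cell) 72 h post infection at 37C; compounds added after 16 h cell attachment; activity normalized between buffer-only basal and Salinomycin (10uM) inhibitor controls.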
Hits are given with their value; n = inactive; u = inconclusive; x = not tested or not shown; + = active, no number; [ ] = remark or other dose. Shown are actives, neighbours in structure and some others; about 7.7% of the full set was active somewhere. Unless noted, calls come from the whole dose curve; as a rule, active = well fitted curve in the direction sought with a large enough effect; inconclusive = small, poorly fitted or top-dose-only effect, or another doubt; inactive = no such curve, though single readings can be large; an effect the other way counts as inactive or inconclusive.

SMILES	FMDV inh	RE007 growth inh	Tb PYK inh	Sm TGR inh	Giardia FBPA inh	HCMV antiviral
Cc1ccc(-c2onc(C)c2C)cc1S(=O)(=O)N1CCOc2ccccc21	n	n	n	n	n	+
COc1cc(/C=C/C(=O)OCN2C(=O)c3ccccc3C2=O)ccc1OC(F)F	n	n	n	n	x	n
C=CCN1C[C@H](C(=O)N(CCCN(C)C)C(=O)NCC)C[C@@H]2c3cccc4[nH]cc(c34)C[C@H]21	n	x	x	x	x	x
CCOc1ccc(-c2nonc2NC(=O)c2oc3ccc(Br)cc3c2C)cc1	n	x	n	n	x	-95.6
COc1cccc(C2=Nn3c(nnc3-c3ccccc3C)SC2)c1	x	x	x	x	10µM	x
Cc1cc(C)cc(N=c2c([N+](=O)[O-])nn(-c3ccc4c(c3)OCCO4)n2O)c1	n	n	n	n	n	n
Cc1ccc2c(C)c(C(=O)N3CCCC(C(N)=O)C3)oc2c1C (stereo not given)	n	n	n	n	n	-98.7
COc1cccc(Nc2cc3c(cn2)cc(-c2cnn(C)c2)n3C)c1	x	x	x	x	x	n
OCCN1CCN(C(=S)c2ccc(Cl)cc2)CC1	n	n	u	n	n	n
COc1ccccc1N(CC(=O)NCCSc1ccccc1)S(=O)(=O)c1ccc(C)cc1	n	x	n	n	x	n
Cc1cccc(CNc2ccnc(-c3ccc(N(C)C)cc3)n2)c1	n	x	x	x	u	x
CCn1cc(C(=O)NC(=S)Nc2ccccc2[N+](=O)[O-])cn1	n	n	n	n	x	n
COc1ccc(-c2ccc(=O)n(CC(=O)Nc3ccc(N(C)C)cc3)n2)cc1	n	x	n	n	x	n
Cc1cccc(-c2nc(CS(=O)CC(=O)NC3CCCC3)c(C)o2)c1 (stereo not given)	n	n	n	13µM	n	n
Cc1ccc(N(C(=O)c2sc(C)nc2C)C(C(=O)NCc2ccco2)c2ccccc2)cc1 (stereo not given)	x	n	n	n	n	u
Cc1c(C(=O)N2CCN(C(C)C)CC2)sc2ncnc(NCc3ccco3)c12	n	x	x	x	x	x
Cc1ccc2nc(NC(=O)c3ccc(OCC4CCCO4)cc3)sc2c1 (stereo not given)	u	n	n	n	n	-84
Cc1ccc(C)c2sc(N3CCN(C(=O)c4ccco4)CC3)nc12	n	x	n	56µM	x	n
c1ccc(CCNc2nc(-c3ccccn3)nc3ccccc23)cc1	u	n	n	n	n	-103
Cc1onc(-c2c(F)cccc2Cl)c1C(=O)ONC(=O)c1ccco1	n	n	n	13µM	n	n
CCCCN1C(=O)c2ccc(C(=O)Nc3cccc(C)c3C)cc2C1=O	n	n	n	n	n	n
COc1ccccc1-[n+]1c(C)cc(/C=C2\Sc3ccccc3N2C)cc1C	4µM	u	n	n	n	-80
COc1ccc(C(=O)O/N=C(\C)c2ccccc2)cc1	n	n	12.6µM	n	n	n
O=C(CCC(=O)c1cccs1)NNC(=O)c1ccccc1O	n	n	n	11µM	x	n
CCOc1ccc(CN2CCc3nc(Nc4ccc5c(c4)OCCO5)ncc3C2)cc1	n	x	n	n	x	n
SMILES	FMDV inh	RE007 growth inh	Tb PYK inh	Sm TGR inh	Giardia FBPA inh	HCMV antiviral
COc1cc(S(=O)(=O)Nc2ccccc2C)ccc1NC(=O)c1ccncc1	n	n	n	n	n	-72
Cc1ccc(NC(=O)Nc2nnc(N3CCCC3)s2)c(C)c1	n	x	n	n	x	n
Cc1ccc(NC(=O)C[n+]2cc(-c3ccc(C)cc3)n3c2CCC3)cc1	n	n	n	n	n	n
CSc1nnc(-c2cccc(NC(=S)NN)c2)o1	n	n	n	n	n	-66.0
COC(C[C@H](O)CC(=O)[C@H](C)OCc1ccccc1)OC	n	n	n	44.7µM	n	n
Cc1cc(Br)ccc1NC(=O)CN(C)C(=O)C1CCN(c2ncnc3sc(C)c(C)c23)CC1	u	n	n	x	x	-83
CCc1cccc(NC(=O)c2cc3c(=O)n(Cc4ccc(OC)cc4)ccc3nc2C)c1	u	x	n	n	x	n
O=C1CC(N2CCC(c3nc4ccccc4[nH]3)CC2)C(=O)N1Cc1ccccc1 (stereo not given)	x	u	n	u	n	n
CCCCCCSc1cc(-c2nc3ccc(C)cn3c2NCCCC)ccc1OC	35µM	n	n	x	x	n
COc1ccc(N=Nc2n(C)c3ccccc3[n+]2C)cc1	x	x	x	5µM	u	x
COC(=O)C1=C(c2ccc(-c3ccccc3)c(F)c2)C[C@@H]2CC[C@H]1N2C(=O)N1CCCC1	n	n	n	n	x	-72.2
Cc1cc(Cl)ccc1OCC(=O)NCC(c1cccs1)N1CCOCC1 (stereo not given)	31.6µM	n	n	n	x	-72.2
CC(=O)c1ccc(NC(=O)C(C)Sc2nnc(-c3ccncc3)n2C2CC2)cc1 (stereo not given)	n	n	n	x	x	-64
CN(C)S(=O)(=O)c1cccc(NC(=O)COC(=O)c2ccc(Br)o2)c1	n	n	n	n	n	n
Cc1ncoc1C(=O)N1CCOc2ccc(CN3CCN(c4ccccn4)CC3)cc2C1	n	x	x	x	x	x
CC(=O)Nc1ccc2nc(NS(=O)(=O)c3ccc(C)cc3)sc2c1	n	n	n	n	n	u
Cc1ccc(CSc2nc3c([nH]c4ccccc43)c(=O)n2C)cc1	n	x	n	n	x	n
CCOc1cc2sc(N3CCC(C(=O)Nc4ccccc4Cl)CC3)nc2cc1Br	n	x	n	n	x	n
COc1ccc(C(=O)c2cccc(C(=O)c3ccc(OC)c(C)c3)c2)cc1C	n	n	n	n	n	n
N=c1n(CCN2CCCCC2)c2ccccc2n1CC(O)c1ccco1 (stereo not given)	n	n	n	n	n	-67
O=C(Cc1ccccc1)N1O[C@H]2C=C[C@@H]1C2	x	x	x	x	x	n
CCC(C(=O)NCCCN1CC(C)CC(C)C1)n1nc(C)c2sc3ccccc3c2c1=O (stereo not given)	n	n	n	n	x	-72.7

Source: PubChem (National Center for Advancing Translational Sciences (NCATS))
